The whole screen tested about 320,000 compounds, of which about 8,000 (2.5%) were called active. No stated cut-off is given here; in the data, active means activation above about 47%; inactive means the rest. Many of the other results were omitted from the sample, so actives are more common in it than they were.
Molecular target: Aryl hydrocarbon receptor (Homo sapiens) (UniProt P35869)
Assay: AHR activators, primary screen, cell-based, luminescence, luciferase reporter, human (AID 2796);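 further: 0% = vehicle wells and 100% = reference agonist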
Conditions: AHR-responsive luciferase reporter cells, at 5 µM, active compounds read high

Chain of Aryl hydrocarbon receptor (Homo sapiens) (P35869 whole entry, looked up): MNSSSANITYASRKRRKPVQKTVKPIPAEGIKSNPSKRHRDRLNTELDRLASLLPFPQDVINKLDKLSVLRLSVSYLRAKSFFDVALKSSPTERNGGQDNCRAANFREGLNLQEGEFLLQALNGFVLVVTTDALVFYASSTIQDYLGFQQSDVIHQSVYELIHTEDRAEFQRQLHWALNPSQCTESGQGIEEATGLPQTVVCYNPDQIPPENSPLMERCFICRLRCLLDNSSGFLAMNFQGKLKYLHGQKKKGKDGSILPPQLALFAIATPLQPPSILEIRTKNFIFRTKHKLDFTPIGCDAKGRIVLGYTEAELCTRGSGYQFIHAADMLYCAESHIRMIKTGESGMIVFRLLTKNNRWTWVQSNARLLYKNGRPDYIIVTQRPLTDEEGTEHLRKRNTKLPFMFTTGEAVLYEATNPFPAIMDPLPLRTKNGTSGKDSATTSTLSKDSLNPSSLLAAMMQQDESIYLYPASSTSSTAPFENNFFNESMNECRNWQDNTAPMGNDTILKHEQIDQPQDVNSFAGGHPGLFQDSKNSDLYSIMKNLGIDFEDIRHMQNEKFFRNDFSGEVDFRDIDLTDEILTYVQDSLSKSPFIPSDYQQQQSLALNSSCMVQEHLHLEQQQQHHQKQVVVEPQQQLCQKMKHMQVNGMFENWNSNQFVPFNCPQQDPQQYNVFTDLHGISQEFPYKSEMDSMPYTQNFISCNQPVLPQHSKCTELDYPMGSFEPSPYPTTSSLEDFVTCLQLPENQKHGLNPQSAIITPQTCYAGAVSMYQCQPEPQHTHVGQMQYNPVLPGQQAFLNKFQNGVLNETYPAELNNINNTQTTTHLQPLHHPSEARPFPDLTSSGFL

SMILES | activation
CCn1nc(C)c(/C=N/NC(=O)Cc2ccc(Cl)cc2)c1C | 56.2% (active)
COc1c(O)cccc1-c1nnn(CCC(=O)OCC(=O)c2ccccc2)n1 | 1.67% (inactive)
COc1cc(NC(=O)C2CCN(c3cnccn3)CC2)cc(OC)c1 | 5.78% (inactive)
CCOc1ccc(NC(=O)Nc2cc(C)ccc2OC)cc1 | -5.37% (inactive)
CC(C)C(NC(=O)c1cccc(S(=O)(=O)N2CCOCC2)c1)C(=O)NCCc1ccccn1 (stereo not given) | -6.5% (inactive)
CCN1CCN(C(=O)c2cc3cc4ccc(OC)cc4nc3s2)CC1 | 2.17% (inactive)
COc1ccc(CN2CN(C3CCCC3)CSC2=S)cc1 | -1.37% (inactive)
NC(=O)c1cc2ccccc2o/c1=N/NC(=O)c1cccc(F)c1 | 52.6% (active)
CCN(CC(=O)Nc1ccc2c(c1)OCO2)S(=O)(=O)c1ccccc1 | 28.8% (inactive)
N#CCC(=O)NC(=O)NCC1CC1 | 3.61% (inactive)
COc1cc(NC(=O)c2ccc(-c3csc(C)n3)cc2)c(OC)cc1Cl | 98.4% (active)
COc1ccc(-c2cc(C(=O)Nc3ccccc3O)c3ccccc3n2)cc1 | -7.68% (inactive)
CCOC(=O)C1CCN(C(=O)C2CCCN(S(=O)(=O)c3ccc(OC)c(Cl)c3)C2)CC1 (stereo not given) | 1.31% (inactive)
COc1ccc2sc(-c3ccc(N(C)C)cc3)c(-c3ccc4cc[nH]c4c3)c2c1 | 22.1% (inactive)
COc1ccccc1Cn1c(C)nnc1-c1cnn(C)c1N | 4.53% (inactive)
Cc1cc([N+](=O)[O-])c(NC2CCCCC2)c([N+](=O)[O-])c1 | -4% (inactive)
O=C(COC(=O)/C=C/c1cccc(Cl)c1)NCc1cccs1 | 1.89% (inactive)
COCCN(C(=O)CCC(=O)Nc1nccs1)C(C(=O)NC(C)(C)C)c1ccc(Cl)cc1 (stereo not given) | 0.14% (inactive)
Cc1nonc1NC(=O)c1oc2ccccc2c1C | 12.5% (inactive)
Cc1cccc(NC(=O)c2ccc3nsnc3c2)c1C | 10.3% (inactive)
COc1ccc(Nc2ncnc3sc(C)cc23)cc1 | 37% (inactive)
CNC(=O)c1c(NC(NC(=O)c2ccco2)C(=O)c2ccc(Cl)cc2)sc2c1CCCC2 (stereo not given) | 1.8% (inactive)
O=C(O)c1cccc2c1C(=O)N(C1CCCC1)C2 | -3.11% (inactive)
O=C(Cn1cncn1)N/N=C/c1c2ccccc2cc2ccccc12 | 84.8% (active)
CCc1nc(Nc2ccc(NC(C)=O)cc2)c2oc3ccccc3c2n1 | 5.36% (inactive)
